Laboratory results as given in PubChem BioAssay (NCATS).
Values joined by “and” are separate entries in the source; they are usually repeats but may differ in a detail not shown here. Identical values can stand only once. Inconclusive results are not listed. A number with no mark means an inactive call. Active and inactive are the calls of the source. The call rests on the fitted dose curve; in most records, active means well fitted inhibition curve with a large enough effect; inconclusive means small, poorly fitted or top-dose-only effect; inactive means flat fitted curve, though single readings scatter.
On the % scale 0 is the no-effect control and ±100 the full control effect.

These molecules were tested on HaCat (assay: Cytotoxic Profiling of Annotated Libraries Using Quantitative High-Throughput Screening (AID 1296008; further: nearly all actives have a fitted effect of over 60% in size)). Settings: Five cell lines viability, CellTiter-Glo ATP luminescence, 48-72 h; max response: active compounds read low.
How it was run: (§1)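 Cytotoxicity was measured as CellTiter-Glo ATP luminescence, read after 10 min at room temperature. Compound treatment of the cells lasted 48 or 72 hr at 37 degrees Celsius in a qHTS format.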
For `CCN(Cc1ccncc1)C(=O)C(CO)c1ccccc1` (stereo unspecified), the outcome was “inactive”. Molecule `NC(=O)c1cn(Cc2c(F)cccc2F)nn1` has a max response of 0.796%. `CCCCCN(CCCCC)C(=O)C(CCC(=O)O)NC(=O)c1ccc(Cl)c(Cl)c1` (stereo unspecified) was tested, and the outcome was “inactive”. With `O=C1CC2(CCCC2)CC(=O)N1CCCCN1CCN(c2ncccn2)CC1` the outcome was “inactive”. In the case of `NC(Cc1ccc(Cl)cc1)C(=O)O` (stereo unspecified), the outcome was “inactive”. In the case of `CCCN(CCC)CCc1cccc2c1CC(=O)N2`, the max response was -2.54%. Work on `O=C(O)CN(CCOCCOCCN(CC(=O)O)CC(=O)O)CC(=O)O` yielded a max response of 4.17%. With `CCN(CC)CCNC(=O)c1ccc(NC(C)=O)cc1` the max response was 0.497%. `CCCN(CCC)C(=O)C(CCC(=O)O)NC(=O)c1ccccc1` (stereo unspecified) showed a max response of 4.34%. Molecule `O=C(O)CCCCCCCC(=O)O` has a max response of 2.4%. Molecule `Cc1ccc(/C(=C\CN2CCCC2)c2ccccn2)cc1` has a max response of -3.07%. For `CC(=O)OCC1=C(C(=O)O)N2C(=O)[C@@H](NC(=O)Cc3cccs3)[C@H]2SC1`, the outcome was “inactive”. `COc1cc(Cc2cnc(N)nc2N)cc(OC)c1OC` was tested, and the outcome was “inactive”. With `CCCNC(C)C(=O)Nc1ccccc1C` (stereo unspecified) the outcome was “inactive”. `CNC1(C)C2CCC(C2)C1(C)C` (stereo unspecified) was tested, and the outcome was “inactive”. With `Cc1scc2c1N(C(=O)CN1CCN(C)CC1)c1ccccc1NC2=O` the outcome was “inactive”. For `CCCOc1ccccc1-c1nc2n[nH]nc2c(=O)[nH]1`, the outcome was “inactive”. `CC(C)NNC(=O)c1ccncc1` was tested, and the outcome was “inactive”. For `Nc1c2c(nc3ccccc13)CCCC2O` (stereo unspecified), the outcome was “inactive”. In the case of `NC(=O)c1ncn([C@@H]2O[C@H](CO)[C@@H](O)[C@H]2O)c1O`, the outcome was “inactive”. With `Cc1nc2c([nH]1)c(=O)n(C)c(=O)n2Cc1ccco1` the outcome was “inactive”. `Cc1cc(C)c(/C=C2\C(=O)Nc3ccccc32)[nH]1` gave a max response of -11.3%. With `CC(=O)OC(C)C[N+](C)(C)C` (stereo unspecified) the outcome was “inactive”. `CCn1cc(C(=O)O)c(=O)c2cc3c(cc21)OCO3` was tested, and the max response was -9.91%. Molecule `CC(=O)Nc1nnc(S(N)(=O)=O)s1` has a max response of 4.4%. `NC(=Nc1ccccc1)Nc1ccccc1` was tested, and the max response was 2.68% and the outcome was “inactive”. With `FC(F)(F)c1ccccc1-n1ccnc1` the outcome was “inactive”. With `CCCCOCCOCCOCc1cc2c(cc1CCC)OCO2` the max response was 2.25% and -5.48%. With `CCN1CCc2nc(N)oc2CC1` the outcome was “inactive”. With `O=C(CCNNC(=O)c1ccncc1)NCc1ccccc1` the max response was -22%. With `C[N+](C)(C)CCOC(=O)CCC(=O)OCC[N+](C)(C)C` the outcome was “inactive”. `CN(C)CCOC(=O)COc1ccc(Cl)cc1` was tested, and the outcome was “inactive”. For `NC/C=C/C(=O)O`, the outcome was “inactive”. With `CCN(CC)CC(=O)Nc1c(C)cccc1C` the max response was -2.67%. For `CCN1CCC[C@H]1CNC(=O)c1c(O)c(Cl)cc(Cl)c1OC`, the outcome was “inactive”.

The molecules below were run on KB-3-1 in the same assay as above. Settings: Five cell lines viability, CellTiter-Glo ATP luminescence, 48-72 h; max response: active compounds read low.
How it was run: as §1
For `CCN(Cc1ccncc1)C(=O)C(CO)c1ccccc1` (stereo unspecified), the max response was 6.96%. Work on `NC(=O)c1cn(Cc2c(F)cccc2F)nn1` yielded a max response of -1.38%. Molecule `CCCCCN(CCCCC)C(=O)C(CCC(=O)O)NC(=O)c1ccc(Cl)c(Cl)c1` (stereo unspecified) has a max response of -8.56%. `O=C1CC2(CCCC2)CC(=O)N1CCCCN1CCN(c2ncccn2)CC1` showed a max response of -1.42%. `NC(Cc1ccc(Cl)cc1)C(=O)O` (stereo unspecified) was tested, and the max response was -13.5%. For `CCCN(CCC)CCc1cccc2c1CC(=O)N2`, the max response was -0.569%. Molecule `O=C(O)CN(CCOCCOCCN(CC(=O)O)CC(=O)O)CC(=O)O` has a max response of 5.76%. Molecule `CCN(CC)CCNC(=O)c1ccc(NC(C)=O)cc1` has a max response of 1.57%. With `CCCN(CCC)C(=O)C(CCC(=O)O)NC(=O)c1ccccc1` (stereo unspecified) the max response was 20.1%. For `O=C(O)CCCCCCCC(=O)O`, the max response was -3.68%. Molecule `Cc1ccc(/C(=C\CN2CCCC2)c2ccccn2)cc1` has a max response of 18.1%. `CC(=O)OCC1=C(C(=O)O)N2C(=O)[C@@H](NC(=O)Cc3cccs3)[C@H]2SC1` gave a max response of 1.19%. `COc1cc(Cc2cnc(N)nc2N)cc(OC)c1OC` gave a max response of 8.08%. Work on `CCCNC(C)C(=O)Nc1ccccc1C` (stereo unspecified) yielded a max response of 7.86%. `CNC1(C)C2CCC(C2)C1(C)C` (stereo unspecified) showed a max response of 0.165%. In the case of `Cc1scc2c1N(C(=O)CN1CCN(C)CC1)c1ccccc1NC2=O`, the max response was 6.97%. `CCCOc1ccccc1-c1nc2n[nH]nc2c(=O)[nH]1` showed a max response of -27%. `CC(C)NNC(=O)c1ccncc1` was tested, and the max response was -1.28%. `Nc1c2c(nc3ccccc13)CCCC2O` (stereo unspecified) was tested, and the max response was -6.2%. Work on `NC(=O)c1ncn([C@@H]2O[C@H](CO)[C@@H](O)[C@H]2O)c1O` yielded a max response of 8.08%. Work on `Cc1nc2c([nH]1)c(=O)n(C)c(=O)n2Cc1ccco1` yielded a max response of 16.5%. In the case of `Cc1cc(C)c(/C=C2\C(=O)Nc3ccccc32)[nH]1`, the max response was -3.51%. In the case of `CC(=O)OC(C)C[N+](C)(C)C` (stereo unspecified), the max response was 6%. Molecule `CCn1cc(C(=O)O)c(=O)c2cc3c(cc21)OCO3` has a max response of -12.7%. For `CC(=O)Nc1nnc(S(N)(=O)=O)s1`, the max response was 1.55%. For `NC(=Nc1ccccc1)Nc1ccccc1`, the max response was -0.105%. `FC(F)(F)c1ccccc1-n1ccnc1` gave a max response of 22%. `CCCCOCCOCCOCc1cc2c(cc1CCC)OCO2` was tested, and the max response was -1.58% and -16.8%. `CCN1CCc2nc(N)oc2CC1` gave a max response of 2.16%. `O=C(CCNNC(=O)c1ccncc1)NCc1ccccc1` gave a max response of 4.64%. Molecule `C[N+](C)(C)CCOC(=O)CCC(=O)OCC[N+](C)(C)C` has a max response of 1.17%. `CN(C)CCOC(=O)COc1ccc(Cl)cc1` gave a max response of -1.09%. Molecule `NC/C=C/C(=O)O` has a max response of 3.52%. Work on `CCN(CC)CC(=O)Nc1c(C)cccc1C` yielded a max response of -0.324%. `CCN1CCC[C@H]1CNC(=O)c1c(O)c(Cl)cc(Cl)c1OC` was tested, and the max response was -13.7%.
